Source: publication PMC10812921, “Transcriptional Coactivator BOB1 (OBF1, OCA-B) Modulates the Specificity of DNA Recognition by the POU-Domain Factors OCT1 and OCT2 in a Monomeric Configuration”

Assays:
POU1 (OCT1 POU domain) = POU1 (OCT1 POU domain) (human, UniProt P14859 260-458); test: EMSA-SELEX-seq; no BOB1; 20 mM Tris-HCl pH 7.6, 140 mM NaCl, 10% glycerol, 0.5 mM EDTA, 0.05% Triton X-100, 0.1 mg/mL BSA, 0.1 mg/mL poly(dI-dC), 5 mM DTT, room temperature, 20 min; high values mean tight binding; conditions: protein: recombinant; dsDNA, one strand shown
POU1 (OCT1 POU domain), sequence (P14859 260-458): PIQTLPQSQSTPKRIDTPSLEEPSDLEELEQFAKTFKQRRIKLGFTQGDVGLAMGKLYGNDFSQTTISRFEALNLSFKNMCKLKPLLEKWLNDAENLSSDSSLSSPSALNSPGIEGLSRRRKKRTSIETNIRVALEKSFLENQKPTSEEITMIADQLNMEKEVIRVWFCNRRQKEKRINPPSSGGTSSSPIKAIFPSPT
Procedure, shortened: (§1)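 With or without 28 ng coactivator protein, 30 ng of tagged POU-domain protein was combined with 300 ng of a PCR-amplified double-stranded random 35-nt library in 20 μL Tris–HCl pH 7.6 binding buffer for 20 min at RT. The protein came from E. coli BL21 and had been purified under denaturing conditions and renatured. Four rounds of cutting complex bands from native 6% PAGE, elution and PCR amplification preceded Illumina sequencing. The binding preference figure is the percentage of sequenced 8-mers matching a motif pattern.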

POU2 (OCT2 POU domain) = target: T1, POU2 (OCT2 POU domain) (human, UniProt P09086 175-386); test: as above; conditions: protein: recombinant; dsDNA, one strand shown
T1 sequence: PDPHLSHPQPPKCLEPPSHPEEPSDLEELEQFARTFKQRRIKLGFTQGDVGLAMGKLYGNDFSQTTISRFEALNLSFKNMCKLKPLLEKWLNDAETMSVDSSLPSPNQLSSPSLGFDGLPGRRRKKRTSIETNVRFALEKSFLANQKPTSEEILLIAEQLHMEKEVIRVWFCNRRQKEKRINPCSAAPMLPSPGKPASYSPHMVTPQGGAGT
Procedure, shortened: as §1

[1] = target: POU1 (OCT1 POU domain);BOB1 (OBF1, OCA-B) (human;human, UniProt P14859;Q16633 260-458;1-256, |); test: EMSA-SELEX-seq; with BOB1 (ternary complex band); 20 mM Tris-HCl pH 7.6, 140 mM NaCl, 10% glycerol, 0.5 mM EDTA, 0.05% Triton X-100, 0.1 mg/mL BSA, 0.1 mg/mL poly(dI-dC), 5 mM DTT, room temperature, 20 min; high values mean tight binding; conditions: protein: recombinant;recombinant; copies: 1;1; dsDNA, one strand shown
Procedure, shortened: as §1

[2] = target: T2, POU2 (OCT2 POU domain);BOB1 (OBF1, OCA-B) (human;human, UniProt P09086;Q16633 175-386;1-256, |); test: as above; conditions: protein: recombinant;recombinant; copies: 1;1; dsDNA, one strand shown
T2 sequence 1: T1 sequence
T2 sequence 2: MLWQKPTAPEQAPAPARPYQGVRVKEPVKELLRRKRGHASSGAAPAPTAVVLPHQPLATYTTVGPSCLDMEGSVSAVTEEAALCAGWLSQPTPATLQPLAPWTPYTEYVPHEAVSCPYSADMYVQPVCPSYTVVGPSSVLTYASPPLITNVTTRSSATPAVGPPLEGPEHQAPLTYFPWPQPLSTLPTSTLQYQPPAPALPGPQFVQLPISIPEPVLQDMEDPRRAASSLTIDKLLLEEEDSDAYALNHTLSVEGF
Procedure, shortened: as §1

Sequence | binding signal (POU1 (OCT1 POU domain)) | binding signal (POU2 (OCT2 POU domain)) | binding signal [1] | binding signal [2]
ATTTGAAC | 0.0496 % of ANNNNAAN 8-mers | 0.0558 % of ANNNNAAN 8-mers | 0.0745 % of ANNNNAAN 8-mers | 0.0553 % of ANNNNAAN 8-mers
ATCACAAT | 0.045 % of ANNNNAAN 8-mers | 0.0518 % of ANNNNAAN 8-mers | 0.039 % of ANNNNAAN 8-mers | 0.0487 % of ANNNNAAN 8-mers
AGCCCAAG | 0.0111 % of ANNNNAAN 8-mers | – | 0.0129 % of ANNNNAAN 8-mers | 0.0124 % of ANNNNAAN 8-mers
AAGTCAAA | 0.141 % of ANNNNAAN 8-mers | 0.113 % of ANNNNAAN 8-mers | 0.258 % of ANNNNAAN 8-mers | 0.165 % of ANNNNAAN 8-mers
ATAGAAAA | 0.0767 % of ANNNNAAN 8-mers | 0.0771 % of ANNNNAAN 8-mers | 0.0695 % of ANNNNAAN 8-mers | 0.0619 % of ANNNNAAN 8-mers
ATATCAAA | 0.0877 % of ANNNNAAN 8-mers | 0.0806 % of ANNNNAAN 8-mers | 0.0823 % of ANNNNAAN 8-mers | 0.0726 % of ANNNNAAN 8-mers
ATTGAAAA | 0.09 % of ANNNNAAN 8-mers | 0.076 % of ANNNNAAN 8-mers | 0.0925 % of ANNNNAAN 8-mers | 0.0627 % of ANNNNAAN 8-mers
ATATGAAA | 0.159 % of ANNNNAAN 8-mers | 0.164 % of ANNNNAAN 8-mers | 0.226 % of ANNNNAAN 8-mers | 0.239 % of ANNNNAAN 8-mers
AATCCAAG | 0.0324 % of ANNNNAAN 8-mers | 0.0339 % of ANNNNAAN 8-mers | 0.0425 % of ANNNNAAN 8-mers | 0.0371 % of ANNNNAAN 8-mers
ATCAAAAC | 0.0465 % of ANNNNAAN 8-mers | 0.0443 % of ANNNNAAN 8-mers | 0.0539 % of ANNNNAAN 8-mers | 0.0347 % of ANNNNAAN 8-mers
ATAATAAA | 0.194 % of ANNNNAAN 8-mers | 0.251 % of ANNNNAAN 8-mers | 0.117 % of ANNNNAAN 8-mers | 0.0999 % of ANNNNAAN 8-mers
ACATCAAG | 0.024 % of ANNNNAAN 8-mers | 0.0351 % of ANNNNAAN 8-mers | 0.0265 % of ANNNNAAN 8-mers | 0.033 % of ANNNNAAN 8-mers
AGCGGAAT | 0.0622 % of ANNNNAAN 8-mers | 0.0725 % of ANNNNAAN 8-mers | 0.0546 % of ANNNNAAN 8-mers | 0.0636 % of ANNNNAAN 8-mers
AATTTAAT | 0.306 % of ANNNNAAN 8-mers | 0.333 % of ANNNNAAN 8-mers | 0.182 % of ANNNNAAN 8-mers | 0.162 % of ANNNNAAN 8-mers
AACCCAAC | 0.0103 % of ANNNNAAN 8-mers | 0.0132 % of ANNNNAAN 8-mers | 0.0113 % of ANNNNAAN 8-mers | 0.0182 % of ANNNNAAN 8-mers
AGATTAAT | 0.147 % of ANNNNAAN 8-mers | 0.207 % of ANNNNAAN 8-mers | 0.0901 % of ANNNNAAN 8-mers | 0.106 % of ANNNNAAN 8-mers

Sequence | binding signal (POU1 (OCT1 POU domain)) | binding signal (POU2 (OCT2 POU domain)) | binding signal [1] | binding signal [2]
AATGGAAG | 0.101 % of ANNNNAAN 8-mers | 0.076 % of ANNNNAAN 8-mers | 0.0644 % of ANNNNAAN 8-mers | 0.0792 % of ANNNNAAN 8-mers
ACGGAAAT | 0.087 % of ANNNNAAN 8-mers | 0.099 % of ANNNNAAN 8-mers | 0.142 % of ANNNNAAN 8-mers | 0.0792 % of ANNNNAAN 8-mers
AGCTGAAA | 0.0267 % of ANNNNAAN 8-mers | 0.0293 % of ANNNNAAN 8-mers | 0.0261 % of ANNNNAAN 8-mers | 0.0239 % of ANNNNAAN 8-mers
ACCTGAAC | 0.021 % of ANNNNAAN 8-mers | – | 0.0113 % of ANNNNAAN 8-mers | 0.0215 % of ANNNNAAN 8-mers
ACTCCAAC | 0.0126 % of ANNNNAAN 8-mers | – | 0.0113 % of ANNNNAAN 8-mers | 0.0198 % of ANNNNAAN 8-mers
AAAAAAAG | 0.0923 % of ANNNNAAN 8-mers | 0.0938 % of ANNNNAAN 8-mers | 0.111 % of ANNNNAAN 8-mers | 0.0842 % of ANNNNAAN 8-mers
ATCGGAAC | 0.0175 % of ANNNNAAN 8-mers | 0.0242 % of ANNNNAAN 8-mers | 0.023 % of ANNNNAAN 8-mers | 0.0231 % of ANNNNAAN 8-mers
ATGCAAAG | 1.06 % of ANNNNAAN 8-mers | 0.831 % of ANNNNAAN 8-mers | 2.22 % of ANNNNAAN 8-mers | 2.27 % of ANNNNAAN 8-mers
ATTACAAA | 0.0919 % of ANNNNAAN 8-mers | 0.0955 % of ANNNNAAN 8-mers | 0.08 % of ANNNNAAN 8-mers | 0.0685 % of ANNNNAAN 8-mers
AGATGAAA | 0.0629 % of ANNNNAAN 8-mers | 0.0558 % of ANNNNAAN 8-mers | 0.0718 % of ANNNNAAN 8-mers | 0.0611 % of ANNNNAAN 8-mers
AAGGAAAT | 0.199 % of ANNNNAAN 8-mers | 0.157 % of ANNNNAAN 8-mers | 0.288 % of ANNNNAAN 8-mers | 0.171 % of ANNNNAAN 8-mers
ACTAGAAA | 0.032 % of ANNNNAAN 8-mers | 0.0322 % of ANNNNAAN 8-mers | 0.0261 % of ANNNNAAN 8-mers | 0.0305 % of ANNNNAAN 8-mers
AGAGGAAA | 0.069 % of ANNNNAAN 8-mers | 0.0667 % of ANNNNAAN 8-mers | 0.0687 % of ANNNNAAN 8-mers | 0.0619 % of ANNNNAAN 8-mers
AGATAAAT | 0.0892 % of ANNNNAAN 8-mers | 0.0886 % of ANNNNAAN 8-mers | 0.0617 % of ANNNNAAN 8-mers | 0.0627 % of ANNNNAAN 8-mers
AACCCAAA | 0.0233 % of ANNNNAAN 8-mers | 0.0173 % of ANNNNAAN 8-mers | 0.0277 % of ANNNNAAN 8-mers | 0.0206 % of ANNNNAAN 8-mers
ATATAAAT | 0.16 % of ANNNNAAN 8-mers | 0.222 % of ANNNNAAN 8-mers | 0.108 % of ANNNNAAN 8-mers | 0.116 % of ANNNNAAN 8-mers
